Hit rate of the full screen: of about 200,000 compounds, about 18,000 (9%) were called active. This is one part of a sample in which actives are shown more often than they occur. Values without a mark were called inactive. No stated cut-off is given here; in the data, active means inhibition above about 50%; inactive means the rest.
Experiment: Leishmania major promastigote growth inhibition, primary screen (AID 1063);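 further: promastigotes grown with compound for 44 hours at 28 °C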
Conditions: Leishmania major promastigotes, resazurin fluorescence viability; at 10 µM; hits give high values

For `CCCCN(CC)CCCNC(=O)CS(=O)(=O)Cc1nc(-c2cccc(OC)c2)oc1C`, the inhibition was 72.4% (active).
With `CCn1cc(CN2CCCC(CNS(=O)(=O)Cc3ccccc3)C2)cn1` (configuration not stated) the inhibition was 50.3% (active).
For `O=C(NCCN1CCN(Cc2ccccc2)CC1)c1cc2c(=O)[nH]c3ccccc3c2s1`, the inhibition was 101% (active).
In the case of `Cc1[nH]n(-c2cccc(Cl)c2)c(=O)c1-c1ccc(Cl)cc1`, the inhibition is reported as 53.3% (active).
In the case of `O=C1/C(=C\c2ccccc2Cl)SC(=S)N1CCC(=O)N1CCCc2ccccc21`, the inhibition is reported as 97.9% (active).
In the case of `c1ccc(Cc2cc[n+](Cc3ccccc3)cc2)cc1`, the inhibition is reported as 52% (active).
With `CCOc1ccc(CN(Cc2ccco2)C(c2cccs2)c2nnnn2C(C)(C)C)cc1` (configuration not stated) the inhibition was 73% (active).
In the case of `COc1ccc(CCn2c(=N)c(C(=O)NCc3ccco3)cc3c(=O)n4cccc(C)c4nc32)cc1`, the inhibition is reported as 67.1% (active).
In the case of `CN(C)Cc1ccccc1C1(O)c2ccccc2CSc2ccccc21` (configuration not stated), the inhibition is reported as 77.4% (active).
In the case of `CCc1nc(C)cn1S(=O)(=O)c1cc(OC)c(C)cc1C`, the inhibition is reported as 67.1% (active).
With `CCc1nc(C)cn1S(=O)(=O)c1cc([N+](=O)[O-])ccc1Cl` the inhibition was 89.9% (active).
In the case of `CC1CC2=C(CC1/C=N/NC(N)=S)C(C)(C)CCC2` (configuration not stated), the inhibition is reported as 100% (active).
For `Cc1cc(C)c2nc3nc(C)cc(C)c3c(N)c2c1`, the inhibition was 100% (active).
For `CCOc1ccc(C2c3[nH]c4ccccc4c3CCN2Cc2cn(CC)nc2C)cc1` (configuration not stated), the inhibition was 64.3% (active).
With `COc1cccc(C2c3[nH]c4ccccc4c3CCN2Cc2cccc(C)n2)c1` (configuration not stated) the inhibition was 82.2% (active).
In the case of `CCOC(=O)CSc1nc2c(sc(=S)n2CCc2ccccc2)c(=O)n1Cc1ccco1`, the inhibition is reported as 50.2% (active).
In the case of `Cc1ccc(C(C[N+](=O)[O-])c2c(C)cc3ccccn23)cc1` (configuration not stated), the inhibition is reported as 100% (active).
In the case of `COc1ccc(COC(=O)c2n[nH]c3ccccc23)cc1F`, the inhibition is reported as 97.5% (active).
With `CCCC(C(=O)NCc1ccco1)N(C(=O)CNS(=O)(=O)c1ccccc1)C1CCCC1` (configuration not stated) the inhibition was 60% (active).

Point of comparison: `Cn1c(N)c(C(=O)COC(=O)c2cnc(Cl)c(Cl)c2)c(=O)n(C)c1=O`, inhibition -4.42%. Against it:
- CCCN(CCC)CCCNC(=O)CNC(=O)c1nn(-c2ccc(OC)cc2)c(=O)c2ccccc12 — higher, 1.38%
- Cc1oc(-c2ccccc2F)nc1CS(=O)(=O)CC(=O)NCCCN(C)C1CCCCC1 — higher, 2.98%
- CCn1c(SCc2cc(=O)n3ccsc3n2)nc2ccccc21 — higher, -1.53%
- CCC(=O)Nc1cc(C(F)(F)F)ccc1N1CCCC1 — higher, -2.29%
- O=C(CCC1CCCN(Cc2ccc(O)c(Cl)c2)C1)NCc1ccccc1F (configuration not stated) — higher, 45.2%
- CCOCCCNS(=O)(=O)Cc1ccccc1 — lower, -9.59%
- O=C(COC(=O)CNC(=O)c1ccco1)Nc1ccc(F)cc1 — higher, -2.3%
- Cn1c(C(=O)NCCN2CCc3ccccc3C2)cc2c(=O)[nH]c3ccccc3c21 — higher, 11.6%
- CN1CCN(CCCNC(=O)c2cc3c(=O)oc4ccccc4c3s2)CC1 — higher, 0.79%
- CCC(C)NC(=O)c1nn(C)c(=O)c2ccccc12 (configuration not stated) — higher, 0.91%
- Cc1cccc(N=Nc2c(C)[nH]n(-c3ccccc3)c2=O)c1 — higher, -1.61%
- Cc1[nH]n(-c2cccc(Cl)c2)c(=O)c1/C=N/n1c(C)nc2ccccc2c1=O — lower, -15.8%
- Cc1nonc1NC(=O)CSc1nc2ccccc2cc1C#N — higher, 1.85%
- CCSc1nc(C)c(CCOc2cccc(C)c2)c(=O)[nH]1 — higher, -3.36%
- O=C(c1c(Cl)nc2sccn12)N1CCCc2ccccc21 — higher, -2.07%
- O=C(CN1CCCCCC1)NCCN1C(=O)S/C(=C\c2ccccc2Cl)C1=O — higher, 1.89%
- CCOC(=O)N1CCN(C(=O)CSc2nc(C)nc3c2c(=O)n(C)c(=O)n3C)CC1 — higher, 8.12%
- S=c1[nH]nc(Nc2ccccc2)s1 — lower, -10.1%
- O=[N+]([O-])c1ccc(F)cc1Oc1nc(-c2cccnc2)nc2ccccc12 — higher, 16.9%
- CC(=O)Nc1ccc(Sc2ccccc2C(=O)N2CCCC2)cn1 — higher, -4.22%
- CCn1c(COc2ccccc2)nnc1SCC(=O)NCc1ccco1 — lower, -5.1%
- CCS(=O)(=O)Nc1ccc(C2=NN(C(C)=O)C(c3cccs3)C2)cc1 (configuration not stated) — higher, 0.67%
- COc1ccc(CNc2c(CO)cnc3c2cnn3C)cc1 — lower, -4.57%
- COC(=O)c1ccc(Cc2ccccc2)o1 — lower, -4.65%
- CN(C)c1cc[n+](Cc2ccccc2)cc1 — higher, -2.95%
- COc1ccc(-c2[nH]ncc2CN(C)Cc2cc(C)[nH]n2)c(F)c1 — higher, -3.28%
- Cc1cc(C)c(S(=O)(=O)N2CCOCC2)cc1C — higher, 0.43%
- Cn1cc(CCC(=O)N2CCCC(C(=O)c3ccc(C(C)(C)C)cc3)C2)cn1 (configuration not stated) — higher, -0.59%
- CC(C)(C)n1nnnc1C(c1cccs1)N(Cc1cccnc1)CC1CCCO1 (configuration not stated) — higher, 18.7%
- Cc1ccc(S(=O)(=O)NNC(=O)Nc2cccc3ccccc23)cc1 — higher, 34.5%
- CC(=O)Nc1ccc(NC(=O)C(C)n2c3ccccc3c3nc(=O)cc(C)n32)cc1 (configuration not stated) — higher, 2.66%
- CCn1c(=N)c(C(=O)NCCCOC)cc2c(=O)n3cccc(C)c3nc21 — higher, 28.4%
- O=C(NCc1ccco1)c1cccn2c(=O)c3c4c(sc3nc12)CCCC4 — higher, -1.47%
- Cc1nn(CC(=O)Nc2ccc3c(c2)OCO3)c(C)c1[N+](=O)[O-] — higher, 7.29%
- COc1ccc(C2CC(c3cccs3)=NN2c2ccc(F)cc2)cc1OC (configuration not stated) — higher, 15.6%
- CCc1nnc(NC(=O)Cc2cccs2)s1 — lower, -5.86%
- O=C(CNC(=O)c1cc(=O)[nH]c2ccccc12)Nc1ccc(F)c(F)c1 — higher, 2%
- CC(C)c1nccn1S(=O)(=O)c1cc([N+](=O)[O-])ccc1Cl — higher, 25.1%
- CCCOc1cc(C)c(S(=O)(=O)n2nnc3ccccc32)cc1C — lower, -5.25%
- CCc1nccn1S(=O)(=O)c1cccc([N+](=O)[O-])c1 — higher, 33.6%
- COc1cc2sc(C)nc2cc1C — higher, -0.96%
- Cn1c(=O)cc(OCC(=O)N2CCN(c3ccccc3F)CC2)c2ccccc21 — higher, -1.08%
- COC(=O)c1ccc(/C=N/OCC(=O)Nc2cc(F)ccc2F)cc1 — higher, 6.63%
- CCc1ccc(OCC(=O)OCC(=O)c2c(N)n(C)c(=O)n(C)c2=O)cc1 — lower, -8.87%
- Cc1cccc(C)c1NC(=O)C1(N(C(=O)c2ccccn2)c2ccc(O)cc2)CCCCC1 — higher, -0.59%
- Cc1cc(C)cc(NC(=O)COC(=O)c2cc(C)oc2C)c1 — higher, -1.77%
- CC1(C)CCCC2=C1CC1C(=O)N(c3ccccc3)C(=O)C1C2 (configuration not stated) — higher, 4.86%
- COCCNC(=O)c1ccc(-n2c(SCc3cccnc3)nc3ccccc3c2=O)cc1 — higher, -2.65%
- COc1cc(N2C(=O)c3ccccc3C2=O)c(Cl)cc1C(=O)OCC(=O)N1CCOCC1 — higher, 16.7%
- CC1=C(C(=O)Nc2cc(C)ccn2)C(c2cnn(C)c2)C2=C(CC(c3ccccc3)CC2=O)N1 (configuration not stated) — higher, 1%
- Cc1cc(C)c2nc(SCCC#N)nc(C)c2c1 — higher, 5.11%
- Cc1cc(C)c2c(n1)nn1c(N3CCOCC3)cc(C)nc21 — higher, 4.53%
- O=C(C1CCCO1)N(c1ccc(F)cc1)C1C=CS(=O)(=O)C1 (configuration not stated) — lower, -5.34%
- CC1CCC2(CC1)NC(=O)N(Cc1nnc(-c3cccs3)o1)C2=O (configuration not stated) — higher, 1.95%
- COc1ccc(CCN=C2SCC(=O)N2Cc2ccccc2)cc1OC — higher, 20.8%
- COCc1ccc(C(=O)N2CCc3c([nH]c4ccccc34)C2c2ccccn2)s1 (configuration not stated) — higher, 13.5%
- Oc1cccc(C2c3[nH]c4ccccc4c3CCN2Cc2cnn(-c3ccccc3)c2)c1 (configuration not stated) — higher, -0.63%
- COc1ccc(C2c3[nH]c4ccccc4c3CCN2CCCn2cccn2)cc1C (configuration not stated) — higher, 16.8%
- c1ccc(C2c3[nH]c4ccccc4c3CCN2Cc2cccn2-c2cccnc2)nc1 (configuration not stated) — higher, 0.1%
- CC(C)C(O)C1CCN(Cc2nc(Cc3ccccc3Cl)no2)CC1 (configuration not stated) — higher, 1.45%
- COc1ccc([N+](=O)[O-])cc1NC(=O)CC1SC(=Nc2cccc(C)c2C)N(/N=C(\C)c2ccc(C)cc2)C1=O (configuration not stated) — higher, 30.7%
- CC1(C)C2CCC1(C)C(OC(=O)c1ccc(O)cc1)C2 (configuration not stated) — higher, 14.5%
- CC1CC(C)CN(S(=O)(=O)c2ccc(C(=O)NN3CCOCC3)cc2)C1 (configuration not stated) — higher, 6.29%
- CCOC(=O)CSc1nc2c(c(=O)n(C)c(=O)n2C)n1Cc1ccccc1F — lower, -9.26%
- COc1ccccc1NC(=O)CSc1nc2sc(C)c(C)c2c(=O)n1Cc1ccco1 — higher, 7.51%
- CC(C)C(=O)Nc1oc(-c2ccccc2)cc1C#N — higher, 0.64%
- O=C(CSc1ccsc1[N+](=O)[O-])N1CCCCC1 — higher, 14.2%
- Cc1nnc(N/N=C/C2CC=CCC2)[nH]c1=O (configuration not stated) — lower, -5.21%
- O=C(COC(=O)c1n[nH]c2ccccc12)NCc1ccccc1 — higher, 3.11%
- COc1cccc(CNC(=O)c2n[nH]c3ccccc23)c1 — higher, 6.49%
- CCSc1ccccc1C(=O)Nc1ccc2c(c1)OCO2 — higher, 7.96%
- CN(C)CCCn1c(SCCN2C(=O)c3ccccc3C2=O)nc2ccccc2c1=O — higher, -2.2%
- Cc1ccc(C)c(NC(=O)CCC(=O)N/N=C2/CC(=O)CC(C)(C)C2)c1 — higher, -2.4%
- Cc1nnc(SC(C(=O)Nc2cc(Cl)cc(Cl)c2)c2ccccc2)[nH]c1=O (configuration not stated) — lower, -10.6%
- O=C(CCC(=O)N1CCCC1)Nc1ccc([N+](=O)[O-])cc1 — higher, -1.46%
- O=C(NCc1ccco1)C1CCCN(S(=O)(=O)c2ccccc2)C1 (configuration not stated) — higher, -0.05%
- O=C(CN(CC1CCCO1)C(=O)CNS(=O)(=O)c1ccc(F)cc1)NCc1ccco1 (configuration not stated) — lower, -10%

From PubChem BioAssay AID1063 (University of Pittsburgh Molecular Library Screening Center, 2008)
